Most compounds without a hit are left out; they make up all but 3.8% or so of the library.
Jurkat NFkB inh = inhibitors of the PMA/ionomycin-induced NF-kB reporter in Jurkat cells. actives 0.53% (n = 330,000). inhibition, % at 4 µM. AID 435003. PMA/ionomycin-induced NF-kB luciferase reporter, luminescence; in the data active = inhibition above about 50%
697 NFkB inh = inhibitors of the PMA/ionomycin-induced NF-kB reporter in 697 B cells; inhibition, % at 4 µM; actives 0.33% (n = 330,000); 697 B-cell NF-kB luciferase reporter, 16 h; AID 435022; in the data active = inhibition above about 35%
Shn3 inh set2 = inhibitors of Schnurri-3 3'UTR reporter in osteoblasts. Clone20 osteoblast Shn3 3'UTR firefly luciferase, 24 h. inhibition, % at 12.5 µM. actives 0.52% (n = 360,000). AID 588674;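 active = mean inhibition of at least 75% with every replicate also reaching 75%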;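 note: 0% = median of neutral control wells and 100% = pilot-screen positive control compound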
Mdm2-MdmX inh = human Mdm2/MdmX binding inhibition; SaOS-2 split-luciferase Mdm2/MdmX complementation, luminescence; actives 3% (n = 330,000); O15151+Q00987; inhibition, % at 8 µM;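 active = inhibition of at least 50% at 8 µM in the primary screen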
Target sequence (O15151 whole entry, looked up): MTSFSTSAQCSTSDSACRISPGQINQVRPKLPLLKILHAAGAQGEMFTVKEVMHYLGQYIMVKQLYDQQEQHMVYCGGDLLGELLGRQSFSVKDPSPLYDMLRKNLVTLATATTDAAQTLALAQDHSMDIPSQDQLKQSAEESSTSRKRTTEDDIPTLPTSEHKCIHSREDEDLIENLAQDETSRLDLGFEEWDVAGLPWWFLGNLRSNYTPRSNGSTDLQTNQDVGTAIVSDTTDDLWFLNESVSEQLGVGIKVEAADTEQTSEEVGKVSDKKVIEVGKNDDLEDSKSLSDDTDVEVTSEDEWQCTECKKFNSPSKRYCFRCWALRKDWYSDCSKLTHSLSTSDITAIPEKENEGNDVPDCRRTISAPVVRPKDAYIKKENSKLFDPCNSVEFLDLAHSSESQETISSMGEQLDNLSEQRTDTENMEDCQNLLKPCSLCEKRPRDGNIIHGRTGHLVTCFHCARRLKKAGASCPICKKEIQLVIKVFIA
Target sequence (Q00987 whole entry, looked up): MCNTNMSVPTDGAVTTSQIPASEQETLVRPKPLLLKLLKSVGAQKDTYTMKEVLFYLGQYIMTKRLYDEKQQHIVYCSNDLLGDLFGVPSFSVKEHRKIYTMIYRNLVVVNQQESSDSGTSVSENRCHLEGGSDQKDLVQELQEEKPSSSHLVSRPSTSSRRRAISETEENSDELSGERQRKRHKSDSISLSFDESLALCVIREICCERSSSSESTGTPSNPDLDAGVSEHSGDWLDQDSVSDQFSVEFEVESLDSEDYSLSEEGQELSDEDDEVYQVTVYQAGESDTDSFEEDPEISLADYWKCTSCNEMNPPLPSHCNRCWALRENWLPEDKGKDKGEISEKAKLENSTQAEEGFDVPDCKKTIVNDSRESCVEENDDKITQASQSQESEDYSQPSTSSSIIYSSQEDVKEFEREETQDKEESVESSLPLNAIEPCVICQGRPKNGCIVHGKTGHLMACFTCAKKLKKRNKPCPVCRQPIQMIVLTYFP
Gli-Sufu antag = blocks Gli-Sufu signaling in a luciferase reporter; Sufu-KO-LIGHT fibroblasts, Gli luciferase reporter luminescence; inhibition, % at 5 µM; actives 0.74% (n = 340,000);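 active = inhibition above about 55%, limit read from the data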;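 note: 0% = DMSO-treated cells and 100% = wells with medium but no cells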
Mdm2 MdmX conf = confirmation of human Mdm2/MdmX interaction inhibitors; shares compounds with Mdm2-MdmX inh; Mdm2-MdmX binding, luminescent assay; inhibition, % at 8 µM; actives 55% (n = 10,000); AID 489028; in the data active = inhibition above about 40%
FLuc counter = counter-screen for Mdm2/MdmX inhibitors: full-length luciferase | SaOS-2 full-length luciferase counterscreen, luminescence | inhibition, % at 8 µM | actives 77% (n = 6,200) | shares compounds with Mdm2-MdmX inh;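 active = mean inhibition at 8 µM reaching about 37%, which flags the compound as non-specific, limit read from the data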;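 note: p53-null SaOS-2 cells with luciferase driven by a doxycycline-inducible promoter; compound on cells about two nights before reading with doxycycline added after day one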
Numbers without * were called inactive; nt = no result given.

SMILES	Jurkat NFkB inh	697 NFkB inh	Shn3 inh set2	Mdm2-MdmX inh	Gli-Sufu antag	Mdm2 MdmX conf	FLuc counter
CC(/C=C1\SC(=S)N(CCCC(=O)Nc2ccc(C(=O)O)c(O)c2)C1=O)=C\c1ccccc1	nt	nt	nt	nt	32	nt	nt
CN(CC(=O)Nc1ccccc1Cl)C(=O)COC(=O)c1nc(Cl)c(Cl)c(Cl)c1Cl	11	-15	3	78*	-1	41*	31
Cc1nn(-c2ccc(F)cc2)c(Cl)c1/C=C/C(=O)OCC(=O)Nc1ccc(F)cc1F	6	-40	13	17	-6	nt	nt
Cc1ccc(NC(=O)c2cnccn2)nc1	-59	-63	-61	53*	-54	-5	nt
COc1ccc(CN2C(=O)CCC2(C)c2nc3ccccc3[nH]2)cc1 (stereo not given)	nt	nt	9	nt	nt	nt	nt
COc1ccccc1C1c2[nH]c3ccccc3c2C[C@H]2C(=O)N(C3CCN(Cc4ccccc4)CC3)CC(=O)N12 (stereo not given in full)	2	18	-3	54*	14	38	90*
CN(Cc1ccc(Cl)s1)C(=O)CCl	16	23	11	54*	-13	41*	52*
CCN(CC)S(=O)(=O)c1cc(NC(=O)Cn2ncc(Cl)c(Cl)c2=O)ccc1C	7	-10	16	100*	2	100*	50*
Cc1ccc(S(=O)(=O)N(C)C[C@@H]2Oc3ccc(NC(=O)CCC(F)(F)F)cc3CC(=O)N([C@@H](C)CO)C[C@@H]2C)cc1	-5	-38	6	59*	10	57*	63*
COc1ccc(-c2cc(C(=O)N3CCCCCC3)c3ccccc3n2)cc1OC	nt	nt	18	nt	nt	nt	nt
Cc1ccc(Nc2nc(C)c3c(n2)CC(C)CC3=O)c(C)c1 (stereo not given)	-2	-7	1	23	1	nt	nt
N/C(=N\c1nc2ccccc2o1)NC(=O)c1ccc(F)cc1	-31	-46	-25	67*	-27	8	nt
C#CCOCCOCCOCCNc1nc(N2CCN(C(=O)CCCCCCCCCCNC(=O)[C@H]([C@@H](C)CC)n3cc(CCCCCN)nn3)CC2)nc(N2CCN(C(=O)CCCCCCCCCCNC(=O)[C@@H]([C@H](C)O)n3cc(C)nn3)CC2)n1	49	-25	15	98*	-2	55*	40*
CCOc1ccccc1CNc1ncnc2ccc(-c3c(C)noc3C)cc12	8	12	77	79*	39	54*	43*
O=C(OCC(=O)c1ccc(Cl)s1)c1ccc(CO)cc1	5	0	-1	-8	-7	nt	nt
CCOC(=O)C(C)/C(C)=N/NC(=O)c1cc2ccccc2cc1O (stereo not given)	10	4	4	82*	-12	81*	56*
COc1cc(C(=O)Nc2ccc(C)cc2)c2ccccc2n1	42	-7	11	64*	nt	48*	84*
CC1CCCCC1NC(=O)COC(=O)c1ccc2c(c1)OCCO2 (stereo not given)	0	10	16	-2	4	nt	nt
CCCCn1c(CCc2ccccc2)nc2cc3[nH]c(=O)c(C(C)C)nc3cc21	-13	7	7	51*	-5	12	nt
CCOC(=O)C(=O)Nc1cc(C)nn1-c1nc2ccccc2[nH]1	0	-22	13	7	-6	nt	nt
COc1ccc(CCn2c(C)c(C(C)=O)c(C(C)=O)c2C)cc1OC	6	-4	-13	-11	-11	nt	nt
O=C(NCCC1=CCCCC1)c1ccc(=O)oc1	10	10	4	24	0	nt	nt
CCC[C@H](CN[C@@H](CNC)[C@H](C)O)NCCc1ccc(OC)cc1	6	17	-17	-16	1	nt	nt
Cc1cccc(OCCn2c(NC(=O)c3ccco3)nc3ccccc32)c1	5	-47	22	51*	4	41*	59*
O=C(Nc1nnc(Cc2ccc([N+](=O)[O-])cc2)s1)Nc1ccccc1F	4	8	-7	37	-2	nt	nt
SMILES	Jurkat NFkB inh	697 NFkB inh	Shn3 inh set2	Mdm2-MdmX inh	Gli-Sufu antag	Mdm2 MdmX conf	FLuc counter
CCCCN1CCN=C1N(C)C	-17	9	9	5	-2	nt	nt
CC(C(=O)NCCS(=O)(=O)c1ccc(Cl)cc1)S(=O)(=O)c1ccccc1 (stereo not given)	-7	0	2	20	-2	nt	nt
Cn1c(=O)c2c(nc(Oc3ccc4c(c3)OCO4)n2Cc2ccc(Cl)cc2)n(C)c1=O	1	4	29	33	3	nt	nt
C[C@H]1CN([C@@H](C)CO)C(=O)c2cccc(NC(=O)Nc3ccc(C(F)(F)F)cc3)c2O[C@@H]1CN(C)S(=O)(=O)c1ccc(Cl)cc1	2	8	52	58*	7	14	nt
O=C(Cc1cccs1)Nc1ccccc1-c1nc2ccccc2[nH]1	15	-12	nt	43	-1	nt	nt
COc1ccc(N=CC2=C(Nc3ccc(OC)cc3)c3c(C)nn(-c4ccccn4)c3CC2)cc1	21	-39	nt	90*	nt	72*	22
Oc1ccc(N=Nc2ccccc2C(F)(F)F)c2cccnc12	37	-10	90*	83*	11	86*	23
Cc1cc(C)c2nc(N3CCC(C(=O)NCCCN4CC(C)CC(C)C4)CC3)sc2c1 (stereo not given)	33	-85	-41	97*	2	76*	32
COc1cc(/C=C(\C#N)c2nc(-c3cc4ccccc4oc3=O)cs2)ccc1O	-2	7	-24	58*	36	13	nt
COc1ccc(/C=N/NC(=O)c2cccnc2)cc1COc1ccc([N+](=O)[O-])cc1	48	-18	-37	51*	-10	37	81*
CC(=O)n1cc(N(C(=O)CCl)c2ccc([N+](=O)[O-])cc2)c2ccccc21	-4	-12	nt	98*	5	80*	42*
CC(=O)c1c(C)[nH]c(C(=O)Nc2nc(-c3ccc(-c4ccccc4)cc3)cs2)c1C	-11	-4	42	87*	-2	44*	100*
O=C(Nc1ccc(O)c(-c2nc3ccccc3s2)c1)C1=COCCO1	11	-3	-9	-8	-2	nt	nt
Cc1ccccc1NC(=O)COC(=O)C1=COCCO1	-2	8	1	14	-12	nt	nt
COc1cccc(CNc2nc(NCc3ccccc3)nc3ccsc23)c1	nt	nt	51	nt	nt	nt	nt
CCOC(=O)N1CCC(NC(=O)CSCc2nc(-c3ccc(OC)cc3)oc2C)CC1	9	10	23	6	21	nt	nt
CCN1CCN(c2ccc(S(=O)(=O)N3CCCCC3)cc2NC(=O)/C=C/c2ccc(F)cc2)CC1	2	-3	18	53*	13	45*	87*
C/C(=N\NC(=S)Nc1ccc(F)cc1)c1ccc2c(c1)OCCO2	36	-44	-34	64*	-12	62*	56*
